Test results published in the supplement of paper PMC6555819.

test system: RARa:RXR (NR concentration 270 nM, RXRa partner concentration 90 nM); experiment: PBM binding z-score (relative to random genomic background probes); higher = stronger binding; sequences stand for … in GC…GCGATTGACAGCGTAGAATGAAGG
Outline: (§1)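 Regression normalization was applied to scanned fluorescence from custom Agilent 4×180K protein-binding microarrays. Before scanning, arrays were incubated 1 h with ligand-free nuclear receptor dimers, and binding was detected with antibodies against each partner (one per run). Binding z-scores use the random background probes as reference.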

Sequence	PBM binding z-score
CGTCCAAGGTCAAAGGGCAGTGAAGAGATGACGG	6.27
CCGACTGGGGCAGAAAGGTTACCAGACCATCCGG	1.47
AGTCAAAGTTCATCTCGGTAACGTAAGATATGCT	3.65
TATACAGGGTCAAAGGCCAGAGTACGAATGTCGA	5.75
AGAACGAGGGCAATGACTTGATAGCACGGGTGGC	0.436
GGAGCGAGGGCAAGTTGATAGCAGAGTTTGATGG	0.395
TCTTATAGATCAGCAGGTTAAGAAAGCTGGCCAA	0.109
GCTGCTAGGTGAACTGATGGTCAGCTAAAGCTCG	0.388
AGAATGACGTTACCAAAGATCAGGGAAACGCTTG	-0.159
ATACAAAGGTGATCGTGAGGTCGTTGATACTAAC	3
GCGTATAGGTAATACAAGGTGAAAGTCCGATTGT	1.12
TCTAGCAGGCCAGAAGGTCACTCAAGAGGTACGG	3.63
CCTTACGGGTCACTCCAGGTTATAGCGTCGGAGT	4.18
ATCTCTAGGTAACAAGTGCAGTGAAAGAGAGGAC	0.0235
GATACAGGGTCTGCTAGAGGCCAGAGTATGGAAA	-0.523
TGTGCTAGGTCAACGATGGTCAGCTAATCTGCTA	1.85
ATCTCTAGGGAACCAAGTTCAGTGAATGCCGAAC	0.461
TCTATTAGTTGAAGGGCAACCAACGAGTCCGTTT	0.718
CGAACTAGGTCAGAACAGGACAGTAAAGGATGAT	1.26
CCAGACAGCTGAGAAGGTAACTCAGCCTCGATTA	-0.488

Sequence	PBM binding z-score
TAGCCCAGGTCATGCGGGCCAGTATAGTGTCGGC	3.04
CGAACGAGGGCAGGAGTTGATAGCAAATGCCGAT	-0.159
TCAGACAGGTGAAGGTAACTAAGGTACGCAGTCG	1.22
TCTAGCAGGCCAGAGGGTCACACAAGAGGTACGG	3.44
CCTACTGGGCCATTCAGATGTCATTGATCATATG	-0.682
TCTGCTAGATCAGTTGGTCAGCTAACGAGCTGCC	-0.915
TATACAGGGACAAAGGCCAGAGTACGAATGTCGA	0.273
ATCTCTAGGTAAAGTTCAGGGAAAGATCGATAGA	1.93
AGAATGAGGTTACCAAAGATCAGGGACACGCTTG	2.1
TCTAGTAGTTGATTAGGGCAACCGAAACAGCGGA	0.285
TCGAGTAGGATACCAATGGGGCATTCAGCTTTCT	-1.18
GCTGCTAGGTCAACTGATGATCAGCTAAAGCTCG	2.48
GCGACTGGGGCATCAGCCGGTTACCATAACTTAA	-0.651
TCATATAGGTAAATGCTAGGTGAGAGTCCGATCT	0.343
CGAACTAGGTCATTGTCAGGACAGTGAATAGTAA	2.49
CGTCAAAGTTCATCTAAGGTAACGTAAAGCACGC	3.97
AATAGAGGGTCATCGTAGGCCAGAGTACGCACAG	4.67
TCGGGTAGGTTAGTCGGGGCATTCAGCCAACATA	0.254
CCTAGCAGGCCAGGGTAACTCAAGCATTTCGCTT	-0.455
TCTGCTAGGTCAGTTGGTGAGCTAACGAGCTGCC	0.102

test system: RARa homodimer (NR concentration 270 nM); experiment: as above
Outline: as §1

Sequence	PBM binding z-score
CGTCCAAGGTCAAAGGGCAGTGAAGAGATGACGG	1.01
CCGACTGGGGCAGAAAGGTTACCAGACCATCCGG	-0.579
AGTCAAAGTTCATCTCGGTAACGTAAGATATGCT	1.33
TATACAGGGTCAAAGGCCAGAGTACGAATGTCGA	0.928
AGAACGAGGGCAATGACTTGATAGCACGGGTGGC	-0.218
GGAGCGAGGGCAAGTTGATAGCAGAGTTTGATGG	-0.343
TCTTATAGATCAGCAGGTTAAGAAAGCTGGCCAA	-0.091
GCTGCTAGGTGAACTGATGGTCAGCTAAAGCTCG	-1.4
AGAATGACGTTACCAAAGATCAGGGAAACGCTTG	0.157
ATACAAAGGTGATCGTGAGGTCGTTGATACTAAC	1.26
GCGTATAGGTAATACAAGGTGAAAGTCCGATTGT	0.521
TCTAGCAGGCCAGAAGGTCACTCAAGAGGTACGG	-0.201
CCTTACGGGTCACTCCAGGTTATAGCGTCGGAGT	0.581
ATCTCTAGGTAACAAGTGCAGTGAAAGAGAGGAC	0.451
GATACAGGGTCTGCTAGAGGCCAGAGTATGGAAA	-0.148
TGTGCTAGGTCAACGATGGTCAGCTAATCTGCTA	-0.241
ATCTCTAGGGAACCAAGTTCAGTGAATGCCGAAC	0.0341
TCTATTAGTTGAAGGGCAACCAACGAGTCCGTTT	1.55
CGAACTAGGTCAGAACAGGACAGTAAAGGATGAT	0.18
CCAGACAGCTGAGAAGGTAACTCAGCCTCGATTA	-0.132

Sequence	PBM binding z-score
TAGCCCAGGTCATGCGGGCCAGTATAGTGTCGGC	-0.161
CGAACGAGGGCAGGAGTTGATAGCAAATGCCGAT	-0.0684
TCAGACAGGTGAAGGTAACTAAGGTACGCAGTCG	0.362
TCTAGCAGGCCAGAGGGTCACACAAGAGGTACGG	0.0542
CCTACTGGGCCATTCAGATGTCATTGATCATATG	-0.198
TCTGCTAGATCAGTTGGTCAGCTAACGAGCTGCC	-1.97
TATACAGGGACAAAGGCCAGAGTACGAATGTCGA	0.492
ATCTCTAGGTAAAGTTCAGGGAAAGATCGATAGA	1.68
AGAATGAGGTTACCAAAGATCAGGGACACGCTTG	0.459
TCTAGTAGTTGATTAGGGCAACCGAAACAGCGGA	-0.475
TCGAGTAGGATACCAATGGGGCATTCAGCTTTCT	-1.27
GCTGCTAGGTCAACTGATGATCAGCTAAAGCTCG	-0.292
GCGACTGGGGCATCAGCCGGTTACCATAACTTAA	-1.07
TCATATAGGTAAATGCTAGGTGAGAGTCCGATCT	0.662
CGAACTAGGTCATTGTCAGGACAGTGAATAGTAA	0.423
CGTCAAAGTTCATCTAAGGTAACGTAAAGCACGC	1.85
AATAGAGGGTCATCGTAGGCCAGAGTACGCACAG	1.33
TCGGGTAGGTTAGTCGGGGCATTCAGCCAACATA	0.816
CCTAGCAGGCCAGGGTAACTCAAGCATTTCGCTT	-0.937
TCTGCTAGGTCAGTTGGTGAGCTAACGAGCTGCC	-1.25
